This is a sample that favours compounds with a hit; in the whole collection about 1.5% have one here.
CRFR2-BP ag: CRF-BP/CRF-R2 complex agonism | HEK293 CRF-R2/CRF-BP, calcium dye fluorescence (FLIPR); percent of saturating CRF peptide response | activation, % at 13.2 µM | AID 588473 | 350,000 compounds, 0.46% hits;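 active means activation of at least 50%, plus an integration ratio under a set limit after plate pattern correction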
CRFBP-R2 block: CRF-BP/CRF-R2 complex antagonism; HEK293 CRF-R2/CRF-BP, CRF-induced calcium fluorescence; inhibition, % at 11.8 µM; 350,000 compounds, 0.59% hits; AID 588475;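 active means inhibition of the ligand-induced calcium signal above about 50% at the single tested concentration, limit read from the data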
IDE cell inh: cellular human IDE inhibition | 320,000 compounds, 0.41% hits | HEK cells, FAbetaB cleavage, fluorescence polarization | inhibition, % at 5.59 µM | AID 434962;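 active means percent inhibition above the average of all tested compounds plus 3 SD, set per screening campaign, cut at about 16% in these data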;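 further: IDE supplied by intact live HEK cells; FP after avidin binding of uncleaved biotin substrate so inhibition keeps polarization high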
Target sequence (P14735 whole entry, looked up): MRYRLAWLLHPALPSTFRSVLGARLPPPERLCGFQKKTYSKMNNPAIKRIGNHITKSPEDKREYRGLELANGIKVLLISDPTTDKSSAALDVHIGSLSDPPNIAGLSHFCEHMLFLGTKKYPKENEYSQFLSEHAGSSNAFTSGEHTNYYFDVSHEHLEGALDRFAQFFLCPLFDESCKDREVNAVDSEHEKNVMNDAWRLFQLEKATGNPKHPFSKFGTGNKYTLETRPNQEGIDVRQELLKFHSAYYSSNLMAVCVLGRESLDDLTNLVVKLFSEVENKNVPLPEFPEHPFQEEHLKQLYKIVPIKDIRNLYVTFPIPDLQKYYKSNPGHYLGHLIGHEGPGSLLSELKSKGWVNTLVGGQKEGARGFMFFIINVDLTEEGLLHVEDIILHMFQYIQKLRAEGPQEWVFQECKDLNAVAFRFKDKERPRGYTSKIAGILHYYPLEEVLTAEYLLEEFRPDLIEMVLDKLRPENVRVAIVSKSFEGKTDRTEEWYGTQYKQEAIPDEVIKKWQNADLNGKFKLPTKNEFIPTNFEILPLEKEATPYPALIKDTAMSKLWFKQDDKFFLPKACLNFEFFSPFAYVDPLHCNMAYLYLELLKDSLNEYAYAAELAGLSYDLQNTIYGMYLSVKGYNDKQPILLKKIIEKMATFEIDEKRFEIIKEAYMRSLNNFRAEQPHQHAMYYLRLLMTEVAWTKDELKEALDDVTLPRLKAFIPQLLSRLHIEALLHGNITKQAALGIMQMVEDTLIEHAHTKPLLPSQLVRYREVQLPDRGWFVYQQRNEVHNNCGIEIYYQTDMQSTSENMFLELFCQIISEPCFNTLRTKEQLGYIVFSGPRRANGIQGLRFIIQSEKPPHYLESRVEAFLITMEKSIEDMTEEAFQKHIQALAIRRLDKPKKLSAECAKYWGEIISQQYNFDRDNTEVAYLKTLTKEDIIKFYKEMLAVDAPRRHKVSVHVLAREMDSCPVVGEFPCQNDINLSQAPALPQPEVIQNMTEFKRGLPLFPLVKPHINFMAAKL
RTF Ca sens act: cardiac RTF calcium sensitization | P19429+P45379 | IANBD-labeled TnC RTF fluorescence at EC20 calcium; 0% EC20 calcium, 100% full calcium | activation, % at 7.2 µM | 340,000 compounds, 0.24% hits;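 active means activation above the mean over all tested compounds plus 3 SD, cut at about 30% in these data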;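 further: rise in fluorescence read as greater calcium sensitivity of cardiac thin filaments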
RTF Ca sens inh: cardiac RTF calcium desensitization | P19429+P45379 | IANBD-labeled cardiac RTF, Ca2+ fluorescence | inhibition, % at 7.15 µM | 340,000 compounds, 0.12% hits | AID 493244;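 active means inhibition above the mean inhibition of all tested compounds plus 3 SD, cut at about 17% in these data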;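 further: assay run at fixed EC70 calcium of 1.6 mM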
IDE act: activators of human insulin-degrading enzyme in cells. HEK cells, FAbeta-B cleavage, fluorescence polarization; 0% vehicle, 100% cell-free pure enzyme wells. activation, % at 5.96 µM. AID 493087. 340,000 compounds, 0.073% hits;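 active means activation above the mean of all tested compounds plus 3 SD, set per screening campaign, cut at about 17% in these data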
A number is an active result; 0 = inactive; - = no result shown.

SMILES | CRFR2-BP ag | CRFBP-R2 block | IDE cell inh | RTF Ca sens act | RTF Ca sens inh | IDE act
Cc1ccc(CNCCCSc2nc(C)cc(C)n2)cc1 | 0 | 0 | 0 | 0 | 0 | 0
COc1ccc(CCNC(N)=S)cc1OC | 0 | 62.8 | 0 | 0 | 0 | 0
CC(=O)N[C@H]1C[C@@H]1c1ccccc1 | 0 | 60.8 | 0 | 0 | 0 | 0
Cc1ccc(S(=O)(=O)N2CCOCC2)cc1C(=O)Nc1ccncc1 | 0 | 0 | 0 | 0 | 0 | 0
CN(C(=O)c1ccc(NC(=O)Cc2cccc(NC(=O)C3CCN(C(=O)C4CC4)CC3)c2)cc1)C1CC1 | 0 | 0 | - | 0 | 0 | 0
COC(=O)c1sc(NC(=S)NC(=O)c2ccccc2C)nc1C | 55.7 | 0 | 0 | 0 | 0 | 0
NS(=O)(=O)c1ccc(CNC(=O)C2(c3ccc(Cl)cc3)CC2)cc1 | 0 | 0 | 0 | 0 | 0 | 0
COc1ccc(N2CCN(C(=O)COC(=O)c3oc4ccc(OC)cc4c3C)CC2)cc1 | 0 | 0 | 0 | 0 | 0 | 0
CCn1cc(C(=O)OCC(=O)c2cc(C)n(-c3ccccc3)c2C)c(=O)c2ccc(C)nc21 | 0 | 0 | 0 | 0 | 0 | 0
COc1ccc(NC(=O)N(C)C[C@H]2Oc3c(NS(=O)(=O)c4cccs4)cccc3C(=O)N([C@@H](C)CO)C[C@@H]2C)cc1 | 0 | 0 | 0 | 0 | 0 | 0
O=C1N=C(N2CCN(c3cccc4ccccc34)CC2)S/C1=C/c1cccs1 | 0 | 0 | 0 | 0 | 0 | 0
CC(=O)Nc1ccc(NC(=O)C(C)OC(=O)/C(C#N)=C/c2ccc(N(C)C)cc2)cc1 (centres undefined) | 0 | 0 | 0 | 79.6 | 0 | 0
CC(=O)c1c(C(C)=O)c(C)n(-c2cccc([N+](=O)[O-])c2)c1C | 0 | 0 | 0 | 0 | 0 | 0
COc1cc(/C=C2\C(=N)N3N=C(S(C)(=O)=O)SC3=NC2=O)cc(OC)c1OCCOc1ccc(C)cc1 | 0 | 0 | 0 | 0 | 0 | 0
CC1CCCC(C)N1C(=O)COC(=O)c1cccs1 (centres undefined) | 0 | 62 | 0 | 0 | 0 | 0
Cc1ccc(S(=O)(=O)/N=C2\C=C(Nc3cccc(C(=O)O)c3)C(=O)c3ccccc32)c(C)c1 | 0 | 66.0 | 0 | 0 | 0 | 0
O=C(NCC(=O)N1CCN(c2ccccc2O)CC1)c1ccc(Br)o1 | 0 | 0 | 0 | 0 | 0 | 0
CC(C)N1CC=C2C(C#N)=C(N)C(C#N)(C#N)C(c3ccccc3)C2C1 (centres undefined) | 89.5 | 0 | 0 | 46.0 | 0 | 0
Cc1cccc(C)c1NC(=O)COC(=O)c1c2c(nc3ccccc13)/C(=C\c1ccc3c(c1)OCO3)CCC2 | 95 | 0 | 0 | 0 | 0 | 0
O=C(NCc1ccccc1)C1=C[C@H](c2ccccc2)C[C@H](OCc2ccc(CO)cc2)O1 | 0 | 83 | 0 | 0 | 0 | 0
CC(C)CCN1C(Nc2ccccc2)=NC[C@@H]1CC(C)C | 0 | 0 | 0 | 0 | 0 | 0
Nc1nn2c(C(F)(F)F)cc(=O)[nH]c2c1N=Nc1cccc(F)c1 | 0 | 87.0 | 0 | 0 | 0 | 0
O=C(NCCC(=O)N1CCN(Cc2c(F)cccc2Cl)CC1)c1ccc(Cl)cc1 | 0 | 0 | 0 | 0 | 0 | 0
CCC(C)[C@H](NC(=O)N1CCCC1)C(=O)OC (some centres undefined) | 0 | 0 | 0 | 0 | 0 | 0
Cc1ccc(CN2CC(=O)N3[C@H]4c5cc(C)ccc5OC[C@@H]4[C@H](c4ccccc4)[C@]3(C)C2=O)cc1 | 0 | 0 | 0 | 0 | 0 | 0
SMILES | CRFR2-BP ag | CRFBP-R2 block | IDE cell inh | RTF Ca sens act | RTF Ca sens inh | IDE act
N#C/C(=N\Nc1ccc([N+](=O)[O-])cc1)C(N)=S | 0 | 57.4 | 0 | 0 | 0 | 0
O=C(C1CCN(S(=O)(=O)c2cccc3cccnc23)CC1)N1CCN(c2ccccc2)CC1 | 0 | 0 | 0 | 0 | 0 | 0
CC(C)=CCC/C(C)=C/CNC(=O)C[C@H]1C[C@H](C(=O)N2CCCCC2)[C@@]2(CCc3ccccc3)c3[nH]c4cc(CCC(=O)N(C)C)ccc4c3CCN2C1=O | 0 | 0 | - | 0 | 0 | 0
CCC1=NN(C(=O)c2ccc(Cl)cc2)C(O)(c2ccccc2)C1 (centres undefined) | 0 | 0 | 0 | 0 | 0 | 0
COc1ccc(C2c3ccc(O)cc3Oc3ncn(Cc4ccccc4)c(=N)c32)cc1OC (centres undefined) | 0 | 0 | 0 | 44 | 0 | 0
Cc1ccc(N=Nc2c(O)[nH]c3ccc(F)cc23)cc1 | 0 | 0 | 0 | 75 | 0 | 0
COc1cc(/C=C2\C(=N)N3N=C(S(C)(=O)=O)SC3=NC2=O)ccc1OCCOc1ccc(C)cc1 | 0 | 72 | 0 | 0 | 0 | 0
CC(C)c1ccc(S(=O)(=O)Nc2ccc3c(c2)OCO3)cc1 | 0 | 0 | 0 | 0 | 0 | 0
CCOc1ccc(NC(=S)N(Cc2ccc(N(C)C)cc2)Cc2ccco2)cc1 | 0 | 76.6 | 0 | 0 | 0 | 0
O=C(CC1C[C@H](C(=O)N2CCCCC2)[C@@]2(CCc3ccccc3)c3[nH]c4ccccc4c3CCN2C1=O)NCCc1ccccn1 (some centres undefined) | 0 | 0 | - | 0 | 0 | 0
O=C(C1=NN(c2ccccc2)C2C(=O)N(c3ccc(Cl)cc3)C(=O)C12)c1ccccc1 (centres undefined) | 0 | 0 | 0 | 38 | 0 | 0
CC1=CN2C(=N)/C(=C/c3ccc([N+](=O)[O-])o3)C(=O)N=C2S1 | 56 | 0 | 0 | 0 | 0 | 0
COC(=O)c1sc(NC(=S)NC(=O)c2cccc(Br)c2)nc1C | 59.8 | 0 | 0 | 0 | 0 | 0
CC(OC(=O)c1c2c(nc3ccccc13)/C(=C\c1ccc3c(c1)OCO3)CCC2)C(=O)Nc1ccc(S(N)(=O)=O)cc1 (centres undefined) | 314 | 0 | - | 115 | 0 | 26
O=C1N[C@@H](Cc2ccccc2)C(=O)N2[C@@H]1C[C@@]1(Br)c3ccccc3N(S(=O)(=O)c3ccccc3)[C@@H]21 | 0 | 0 | 0 | 0 | 0 | 0
O=C1N(c2ccccc2)C2CS(=O)(=O)CC2N1c1ccc(Cl)c(Cl)c1 (centres undefined) | 0 | 0 | 0 | 0 | 0 | 0
Cc1ccc(-n2nnnc2SCc2nnc(-c3ccccc3Br)o2)c(C)c1 | 0 | 87 | 0 | 0 | 0 | 0
O=C(NNc1ncnc2sccc12)c1ccc(Cl)cc1 | 0 | 0 | 0 | - | - | -
CC(C)(C)OC(=O)N1CCC(Cc2cc(-c3cccnc3)no2)(C(=O)O)CC1 | 0 | 0 | 0 | 0 | 0 | 0
